Reference: the OligoGym collection

Each sequence was assayed against PCTP (assay: pooled miR-30 sensor sort-seq; sequence = guide strand). Details: shRNA.

Which sensor-assay potency score (higher = more potent) does the source give for TTCTTTAACATACTGGTCCCAT here?
The sensor-assay potency score (higher = more potent) was -0.412.

For TTGCACAATGGAATGATCGTGT, which sensor-assay potency score (higher = more potent) is on record?
Its sensor-assay potency score (higher = more potent) is 0.345.

Which sensor-assay potency score (higher = more potent) does the source give for TTCATTATAGAACACACTTTTC here?
Its sensor-assay potency score (higher = more potent) is -1.43.

How did the sensor-assay potency score (higher = more potent) turn out when TAGAGTTCTTTAACATACTGGT was run?
Its sensor-assay potency score (higher = more potent) is 0.218.

How did the sensor-assay potency score (higher = more potent) turn out when TAGAACACACTTTTCTTCCCAG was run?
The sensor-assay potency score (higher = more potent) was 0.135.

Which sensor-assay potency score (higher = more potent) does the source give for TACATTTCTAAATATTCTGGGA here?
The sensor-assay potency score (higher = more potent) was -0.38.

For TAACATACTGGTCCCATTGTTT, which sensor-assay potency score (higher = more potent) is on record?
The sensor-assay potency score (higher = more potent) was -0.841.

How did the sensor-assay potency score (higher = more potent) turn out when TTTGCTAGCTGCCACAGCCATC was run?
The sensor-assay potency score (higher = more potent) was -1.46.

For TTGAACTGTAGAAGAAGGCAGC, which sensor-assay potency score (higher = more potent) is on record?
Its sensor-assay potency score (higher = more potent) is -0.297.

Which sensor-assay potency score (higher = more potent) does the source give for AAGTCCAGTCTTCTTGTCCAGC here?
The sensor-assay potency score (higher = more potent) was -1.17.

TTCTTGTTCATAGAGTTCTTTA was tested. Which sensor-assay potency score (higher = more potent) did it give?
Its sensor-assay potency score (higher = more potent) is -0.702.

TTATAGAACACACTTTTCTTCC was tested. Which sensor-assay potency score (higher = more potent) did it give?
Its sensor-assay potency score (higher = more potent) is -0.218.

Each sequence was assayed against PC in the same assay as above. Details: shRNA.

For TTGAGGGAGTCAAACACACGGA, which sensor-assay potency score (higher = more potent) is on record?
The sensor-assay potency score (higher = more potent) was 0.00371.

TTGACCTCCTTGAACTTGGAGC was tested. Which sensor-assay potency score (higher = more potent) did it give?
The sensor-assay potency score (higher = more potent) was -0.629.

How did the sensor-assay potency score (higher = more potent) turn out when TTCTTGACCTCCTTGAACTTGG was run?
The sensor-assay potency score (higher = more potent) was -0.463.

With TTCATCTGCTTTCTGCCGGTGC as the sequence, how does the sensor-assay potency score (higher = more potent) read?
Its sensor-assay potency score (higher = more potent) is -0.101.

With TCTCGCAGCAGGATGTCTCTGA as the sequence, how does the sensor-assay potency score (higher = more potent) read?
The sensor-assay potency score (higher = more potent) was 0.144.

For TAGTACTGCAGTGAGTACTTGG, which sensor-assay potency score (higher = more potent) is on record?
The sensor-assay potency score (higher = more potent) was -0.46.

TACTGCAGTGAGTACTTGGTGC was tested. Which sensor-assay potency score (higher = more potent) did it give?
The sensor-assay potency score (higher = more potent) was -0.271.

With TTGATGTCTATCACCTTCCCAG as the sequence, how does the sensor-assay potency score (higher = more potent) read?
The sensor-assay potency score (higher = more potent) was -0.547.

How did the sensor-assay potency score (higher = more potent) turn out when TTGGTCACATGAACCTTGCGGA was run?
The sensor-assay potency score (higher = more potent) was 0.159.

Which sensor-assay potency score (higher = more potent) does the source give for TTCTCGTCGATGAACTGGGTGT here?
Its sensor-assay potency score (higher = more potent) is -0.428.

For TTGAAGACCACGTTGTCTGGGT, which sensor-assay potency score (higher = more potent) is on record?
The sensor-assay potency score (higher = more potent) was 0.437.

Which sensor-assay potency score (higher = more potent) does the source give for TTGTTGAGCACATTCTGCAGGA here?
Its sensor-assay potency score (higher = more potent) is 0.211.

What follows are sequences tested against PDE12 in the same assay as above. Details: shRNA.

TTGAGGTAGAGGTAGACCCTAA was tested. Which sensor-assay potency score (higher = more potent) did it give?
The sensor-assay potency score (higher = more potent) was -0.795.

How did the sensor-assay potency score (higher = more potent) turn out when TAACTTAAGTCTCTCACCCTTA was run?
Its sensor-assay potency score (higher = more potent) is -0.0358.

With TGAAATTGTAGTAAATCGCTAA as the sequence, how does the sensor-assay potency score (higher = more potent) read?
The sensor-assay potency score (higher = more potent) was 0.612.

With TTCTTTGTGAAGTGGGTCGGAC as the sequence, how does the sensor-assay potency score (higher = more potent) read?
The sensor-assay potency score (higher = more potent) was -0.551.

With AAATGTAATCTAGACATCCATG as the sequence, how does the sensor-assay potency score (higher = more potent) read?
The sensor-assay potency score (higher = more potent) was -1.09.

For TTCACCACAAGCACTTTTCAGC, which sensor-assay potency score (higher = more potent) is on record?
The sensor-assay potency score (higher = more potent) was -0.0283.

For TATCCTTTTAGAAGAGTCCTTT, which sensor-assay potency score (higher = more potent) is on record?
The sensor-assay potency score (higher = more potent) was 0.141.

Which sensor-assay potency score (higher = more potent) does the source give for TTGAAGTTTACATATAAGCTTT here?
The sensor-assay potency score (higher = more potent) was -0.258.

Which sensor-assay potency score (higher = more potent) does the source give for TAAATCGCTAACTAAATTGAGG here?
The sensor-assay potency score (higher = more potent) was -0.622.

How did the sensor-assay potency score (higher = more potent) turn out when TAACTTCTTCATGACTAGGTAA was run?
The sensor-assay potency score (higher = more potent) was -0.476.

Which sensor-assay potency score (higher = more potent) does the source give for TAGTACATAAGCATGATTCATT here?
Its sensor-assay potency score (higher = more potent) is -0.285.

Which sensor-assay potency score (higher = more potent) does the source give for TTGTAGTAAATCGCTAACTAAA here?
The sensor-assay potency score (higher = more potent) was -1.21.

These sequences were tested against PDE1C in the same assay as above. Details: shRNA.

With TTTTGTGCTTGCTGTATCCCAC as the sequence, how does the sensor-assay potency score (higher = more potent) read?
The sensor-assay potency score (higher = more potent) was -0.201.

Which sensor-assay potency score (higher = more potent) does the source give for TTTGAGTAAAAATCTCACGTTG here?
Its sensor-assay potency score (higher = more potent) is -0.294.

TTTCTTTGAATCATTTCCGATG was tested. Which sensor-assay potency score (higher = more potent) did it give?
Its sensor-assay potency score (higher = more potent) is -0.853.
